Screening data (PubChem BioAssay)
PKD1 kinase inh: inhibitors of human PKD1 kinase; Q15139; PKD1 kinase fluorescence polarization assay; inhibition, % (no concentration beside the values); 0.056% of 200,000 active; AID 797
HDAC3 inhib: human HDAC3 inhibition | AID 2718 | recombinant HDAC3, fluorogenic peptide/trypsin coupled, fluorescence | 0.15% of 320,000 active | inhibition, % at 8.3 µM | O15379; in the data active = inhibition above about 26%, passing the limit was not always enough; inconclusive = no clear call, values can overlap the other calls
Target sequence (O15379 whole entry, looked up): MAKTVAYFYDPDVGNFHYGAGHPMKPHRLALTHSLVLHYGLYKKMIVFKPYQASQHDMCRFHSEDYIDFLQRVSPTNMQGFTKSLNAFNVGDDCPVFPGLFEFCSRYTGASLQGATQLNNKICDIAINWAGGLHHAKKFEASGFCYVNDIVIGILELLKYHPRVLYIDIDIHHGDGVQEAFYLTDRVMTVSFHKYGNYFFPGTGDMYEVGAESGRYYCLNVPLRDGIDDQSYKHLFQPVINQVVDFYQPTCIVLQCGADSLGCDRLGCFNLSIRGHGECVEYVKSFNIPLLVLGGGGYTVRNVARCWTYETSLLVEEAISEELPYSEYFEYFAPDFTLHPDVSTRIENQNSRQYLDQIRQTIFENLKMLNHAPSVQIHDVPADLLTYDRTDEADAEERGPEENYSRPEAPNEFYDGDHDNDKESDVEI
GRK2 inh: blocks RNA aptamer binding to human GRK2 | inhibition of aptamer binding, % at 10 µM | 0.59% of 330,000 active | bead flow cytometry, FAM-aptamer displacement from GRK2;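 active = inhibition of aptamer binding above 40%, roughly 3 SD of noise, on plates passing a quality check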;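 note: median bead fluorescence of bound FAM aptamer so fluorescent compounds give negative values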
Pemphigus Ab inh: blocks pemphigus antibody binding to human desmoglein-3; binding (percent of control), % at 10 µM; DSG3-coupled beads, scFv-anti-DSG3-GFP binding, flow cytometry; stronger effect = lower value; P32926; 0.48% of 310,000 active; AID 588358;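 active = binding more than 3 SD below its plate's average and above zero; inconclusive = below that plate limit but binding exactly zero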;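 note: hits lower antibody fragment binding to DSG3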
VLA-4 inh: inhibition in a human VLA-4 binding assay; VLA-4 expressing cells, ligand binding flow cytometry; inhibition, % (about 7 µM as worked out from the volumes in the protocol); AID 2557; 0.2% of 330,000 active
LANA-H2A inh: blocks KSHV LANA binding to histone H2A/H2B. 0.6% of 320,000 active. cell-free LANA-H2A/H2B peptide, fluorescence polarization. Q9QR71. inhibition, % (no concentration beside the values); in the data active = inhibition mostly above about 10%, no sharp cut-off; inactive = mostly below about 6.7%
GRK2 inh confirm: human GRK2 inhibition confirmation, cherry pick 1; shares compounds with GRK2 inh; bead-bound GRK2, FAM-aptamer displacement, flow cytometry; aptamer displacement, % at 10 µM; 4% of 2,000 active; AID 504451;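 active = aptamer displacement above 40%, near three times the noise of non-fluorescent compounds, on plates passing quality checks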;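 note: negative values mostly reflect intrinsic compound fluorescence rather than true enhancement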
Aptamer quench 1: fluorescent aptamer quenching in GRK2 counter-screen dose response; shares compounds with GRK2 inh; Fluorescent RNA aptamer beads, flow cytometry; stronger effect = higher value; fluorescence change (kMESF span), kMESF (test concentration not listed); 110 tested, under 10 active; AID 504521;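 active = compounds whose bead fluorescence drops by more than 37 kMESF across the dose range, marking them as dye quenchers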
Aptamer quench SP: aptamer fluorescence quenching in GRK2 counter-screen. shares compounds with GRK2 inh. Carboxyfluorescein RNA aptamer on beads, flow cytometry quenching; stronger effect = lower value. fluorescence response (% of DMSO), % at 10 µM. 2,000 tested, under 10 active;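 active = compounds that quench the bead-bound fluorescent RNA probe, cutting fluorescence to under half of the solvent control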;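 note: counterscreen run without GRK2 so only probe quenching by compound is measured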
GRK2 confirm 2: human GRK2 inhibition confirmation, cherry pick 2 | shares compounds with GRK2 inh | bead-bound GRK2, FAM-aptamer displacement, flow cytometry | inhibition of aptamer binding, % at 10 µM | 360 tested, under 10 active | AID 504782;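 active = inhibition of aptamer binding above 40%, about triple the noise seen with nonglowing compounds, on plates passing quality control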;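 note: negative values mostly come from compounds that fluoresce themselves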
FAM quench CP2: aptamer fluorescence quenching in GRK2 counter-screen; shares compounds with GRK2 inh; carboxyfluorescein RNA aptamer beads, flow cytometry quenching; stronger effect = lower value; fluorescence response vs DMSO, % at 10 µM; 360 tested, under 10 active; AID 588494;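 active = response vs DMSO under 50%, meaning signal dropped by over half, treated as fluorescence quencher; inconclusive = no clear call, values can overlap the other calls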;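 note: labelled aptamer on streptavidin beads without GRK2 as a quench counter-screen; 100% = bead fluorescence of DMSO wells and lower means quenching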
* = called active by the depositor; u = inconclusive; x = no result shown. In the library only some 1.8% were active in any assay of this set; here they are far more common. Cut-off read from the data, not from the text of the source, unless noted: active = inhibition above about 50%; inactive = the rest.

SMILES	PKD1 kinase inh	HDAC3 inhib	GRK2 inh	Pemphigus Ab inh	VLA-4 inh	LANA-H2A inh	GRK2 inh confirm	Aptamer quench SP	others
Cc1ccc2nc(-c3ccc(NC(=O)CSc4ccccc4)cc3)[nH]c2c1	-13	7	0	117	6	-5	x	x
Cc1cc(NS(=O)(=O)c2ccc(NC(=O)Cc3ccc([N+](=O)[O-])cc3)cc2)nc(C)n1	x	-1	0	85	0	2	x	x
COc1ccc(CNC(=O)C2COc3ccccc3O2)c(OC)c1 (stereo unspecified)	-7	3	4	104	0	-1	-3	99
Cc1cc(OCC(=O)N2CCN(c3cccc(Cl)c3)CC2)c2c(C)c(C)c(=O)oc2c1	x	-6	55*	98	-7	-2	-16	97
CSCc1cc(N(C)C)nc(SCc2ccc(Cl)c(Cl)c2)n1	7	3	76*	102	3	-11	1	55
O=C(CC1SC(N2CCCC2)=NC1=O)Nc1ccc(C(=O)NCc2ccc(F)cc2)cc1 (stereo unspecified)	x	x	x	104	x	x	x	x
O=C(CC1C(=O)NCCN1Cc1ccccc1C(F)(F)F)NC1CCCCC1 (stereo unspecified)	x	-2	2	97	-98	3	x	x
COc1cccc(C(=O)NCC2(c3ccc(OC)c(OC)c3)CCCC2)c1	x	-3	1	128	4	-4	x	x
O=C(NC1=NCCS1)C1CCN(S(=O)(=O)c2cc([N+](=O)[O-])ccc2Cl)CC1	x	0	26	90	8	2	1	94
O=C(Nc1ccccc1Cl)c1cccc(NC(=O)C2CCCC2)c1	x	4	3	120	18	-3	x	x
O=C(CC1SC(N2CCCCC2)=NC1=O)Nc1cccc(C(=O)NCc2ccc(F)cc2)c1 (stereo unspecified)	x	x	x	104	x	x	24	99	Aptamer quench 1=-30
CC(C)c1cc(C(=O)NC2CCCc3c2cnn3-c2ccccc2F)no1 (stereo unspecified)	x	-4	69*	102	4	1	4	97
O=C(COC(=O)Cc1ccccc1)NCc1ccc2c(c1)OCO2	x	4	4	89	0	5	x	x
Cn1c(=O)c(C(=O)NNC(=O)c2cccc(Cl)c2)c(O)c2ccccc21	x	-1	90*	94	-8	0	65*	142	Aptamer quench 1=-35
CCN(CC)S(=O)(=O)c1ccc(N2CCOCC2)c(NC(=O)COc2ccccc2C)c1	x	1	74*	99	10	2	-1	100
Nc1cccc(-c2cn(-c3cc4cc(C#CC5(O)CCCCC5)ccc4oc3=O)nn2)c1	x	-3	13	101	-3	0	x	x
Cc1nnc(SCc2ccc(CC(=O)O)cc2)o1	-4	-7	54*	107	-5	-2	3	102
COc1cc(C(N)=O)cc(Br)c1OCc1ccccc1	-3	5	100*	101	1	2	x	x	GRK2 confirm 2=8;FAM quench CP2=105
C[C@@H]1COC(=O)[C@H](NC(=O)OCC2c3ccccc3-c3ccccc32)C/C=C\C[C@@H](CC(=O)N[C@H](CO)Cc2ccccc2)C(=O)N1	x	4	0	104	-3	-2	x	x
COC(=O)c1ccc(S(=O)(=O)NCc2ccco2)o1	x	3	47*	105	-4	0	0	102
O=C(CS(=O)(=O)c1ccccc1)Nc1ccccn1	2	-4	0	87	8	-2	x	x
COc1ccccc1CNC(=O)Cn1cnnn1	x	-7	0	109	0	0	x	x
COc1ccc(-c2nc(CS(=O)CC(=O)NCCCN3CCOCC3)c(C)o2)cc1OC (stereo unspecified)	x	-3	6	x	-5	2	x	x
CN(C)C(=O)CSc1nnc(Cc2ccc([N+](=O)[O-])cc2)o1	2	1	1	80	12	-1	x	x
COc1ccc(C2=NOC(C(=O)Nc3cccnc3)C2)cc1OC (stereo unspecified)	x	-6	0	86	0	4	x	x
SMILES	PKD1 kinase inh	HDAC3 inhib	GRK2 inh	Pemphigus Ab inh	VLA-4 inh	LANA-H2A inh	GRK2 inh confirm	Aptamer quench SP	others
CC1=C(C(=O)OCC2CCCCC2)C(c2ccc(O)cc2)NC(=O)N1 (stereo unspecified)	x	-3	16	111	7	1	-42	192
CSc1ccccc1C(=O)NCc1ccc(C)cc1	1	-6	0	102	16	1	x	x
COCCN(C(=O)c1csnn1)C(C(=O)NC1CCCC1)c1ccccc1F (stereo unspecified)	x	4	3	133	-4	-4	x	x
Cc1cc(C)c2c(c1)C1(OCCO1)C(=O)N2	x	10	18	110	4	1	1	103
CCOC(=O)c1c(C)n2c3c(cc(C)cc13)CCC2	-1	-1	86*	86	30	-3	-2	92
CCC(C(=O)Nc1cccnc1Cl)c1ccccc1 (stereo unspecified)	x	6	x	103	4	1	x	x
NS(=O)(=O)c1ccc(CNC(=O)CSc2nc3ccc(Cl)cc3[nH]2)cc1	x	-5	6	109	0	2	x	x
C=CCn1c(SCC(=O)Nc2ncc(Cc3ccc(Br)cc3)s2)nnc1-c1ccncc1	3	2	91*	81	-17	10	7	97
O=C(COC(=O)Cc1ccc(Cl)cc1)NCc1ccco1	x	-4	59*	x	1	2	33	98
COC(=O)c1c[nH]c2c1-c1cc(C(=O)OCc3ccccc3)n(S(=O)(=O)c3ccc(C)cc3)c1C(=O)C2=O	x	x	x	82	x	x	x	x
CC1Cc2ccccc2N1C(=O)CSc1nncs1 (stereo unspecified)	x	-1	75*	97	-3	-5	-2	99
